# Laboratory results as given in PubChem BioAssay AID1347075 (National Center for Advancing Translational Sciences (NCATS), 2019).
# Screen size: about 400,000 compounds; about 5,500 (1.4%) were called active. A call without a number means that no potency is given here. Not shown: some 9% with an inconclusive outcome. The call rests on the fitted dose curve; in most records, active means well fitted cell-killing curve with a large enough effect; inconclusive means small, poorly fitted or top-dose-only effect, or effect the other way; inactive means flat fitted curve, though single readings scatter. Many of the other results were omitted from the sample, so actives are more common in it than they were.
# Assay: qHTS assay for MDR1-selective chemotherapeutics: Primary screen using the parental adenocarcinoma cell KB-3-1; further: nearly all actives have a fitted effect of over 60% in size
# Conditions: KB-3-1 viability, CellTiter-Glo ATP luminescence, 72 h; series mostly up to 46.1 µM
# How it was run: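 Parental KB-3-1 viability, qHTS format: 72 h compound exposure, 37 °C; CellTiter-Glo; media-only wells and DMSO plates as controls; concentration-effect fits on corrected data.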
# Potency means the concentration at half of the fitted maximal effect.
row,Compound,Potency
1,Cc1nc2c(-c3ccccc3)c(C)nn2c(C)c1CCC(=O)NCCc1ccccc1,inactive
2,CCOC(=O)C1CCN(C(c2ccc(F)cc2)c2sc3nc(-c4ccco4)nn3c2O)CC1 (stereo not drawn),inactive
3,Cc1cccc(-c2nc(SCC(=O)Nc3cc(C)on3)c3c(=O)n(C)c(=O)n(C)c3n2)c1,inactive
4,Cc1cccc(-c2nnc(SCC(=O)N3CCCc4ccccc43)o2)c1,inactive
5,O=C(NCc1ccc2c(c1)OCO2)c1cc([N+](=O)[O-])ccc1N1CCOCC1,5.17 µM (active)
6,O=C(Nc1ccc2ccccc2c1)Nc1nnc(-c2ccc(O)cc2)s1,inactive
7,CCOC(=O)/C(=C\c1ccc([N+](=O)[O-])cc1)C(=O)c1cc(C(C)=O)c(Nc2ccccc2)s1,3.26 µM (active)
8,CN(C)CCCn1c(N)c(C#N)c2nc(C#N)c(C#N)nc21,23.1 µM (active)
9,Cc1ccc(NC(=S)N(CCCN2CCCC2)Cc2cccn2Cc2ccc(Cl)cc2)cc1,20.6 µM (active)
10,CC(NC(=O)c1cc2c(=O)n3ccccc3nc2n(C(C)C)c1=N)c1ccccc1 (stereo not drawn),inactive
11,CS(=O)(=O)N(CC(=O)NCc1ccco1)c1ccc2c(c1)OCO2,inactive
12,O=C(CSCc1cccs1)N1CCCC1,inactive
13,Cc1ccc(NC(=O)c2cc(S(=O)(=O)NCCC3=CCCCC3)ccc2F)cc1C,16.4 µM (active)
14,O=c1cc(COc2cccc(C(F)(F)F)c2)nc2sc3c(n12)CCCC3,inactive
15,O=C(NNS(=O)(=O)c1ccc(F)cc1)c1ccc([N+](=O)[O-])cc1Cl,inactive
16,CCCN(CCC)C(=O)C(Cc1ccccc1)NS(=O)(=O)c1ccc2c(c1)c(=O)n(C)c(=O)n2C (stereo not drawn),inactive
17,Cc1cc(C)c2oc(C(=O)Nc3ccc(S(=O)(=O)N(C)c4ccccc4)cc3)cc(=O)c2c1,inactive
18,O=C(CSc1ccccc1)Nc1ccc(C(=O)Nc2cccc(O)c2)cc1,inactive
19,COc1ccc(NC(=S)SC)cc1OC,inactive
20,COc1ccc(C2=Nn3c(nnc3-c3ccccc3OC)SC2)cc1OC1CCCC1,2.31 µM (active)
21,CCCOc1ccccc1C1CC(=O)Nc2cc3c(cc21)OCO3 (stereo not drawn),2.59 µM (active)
22,COc1ccc(Nc2cc(C)nc(-n3nc(C)cc3C)n2)cc1,0.731 µM (active)
23,CCc1ccc(NC(=O)c2cnc3c(-c4ccccc4)c(C)nn3c2C)cc1,inactive
24,COc1ccc(Cl)cc1NC(=O)CN(C)C(=O)c1cc(-c2cccs2)nn1-c1ccccc1,20.6 µM (active)
25,CCOC(=O)c1c(-c2ccc(OC)cc2)oc2ccc(OCc3ccc(C(=O)OC)cc3)cc12,inactive

row,Compound,Potency
1,COc1ccccc1C1=CC(=O)CCC1,inactive
2,Cc1cccc(NS(=O)(=O)c2ccc(-c3cnc(C4CC4)o3)cc2)c1,1.46 µM (active)
3,COc1cccc(CNC(=O)C2CCC(CNS(=O)(=O)c3cccs3)CC2)c1 (stereo not drawn),inactive
4,CC(C)C1N=C2c3ccccc3N=C(SCC(=O)c3ccc(O)c(O)c3)N2C1=O (stereo not drawn),23.1 µM (active)
5,Brc1cccc[n+]1Cc1cccc(C[n+]2ccccc2Br)c1,inactive
6,CN(C)C1=C2C=CC=CC2/C(=C2/C=Cc3ccccc32)C=C1 (stereo not drawn),inactive
7,CCN(CC)S(=O)(=O)c1ccc(N(C)CCc2ccc(OC)c(OC)c2)nc1,inactive
8,COc1ccc(OC)c(NC(=O)C2CCCN(S(=O)(=O)c3ccc4c(c3)CCCC(=O)N4)C2)c1 (stereo not drawn),inactive
9,CCCc1nc2scc(-c3ccc(C)cc3)c2c(=O)n1N,inactive
10,CC1CCCCN1S(=O)(=O)c1ccc(C(=O)Nc2nnc(-c3cccs3)o2)cc1 (stereo not drawn),9.2 µM (active)
11,Cc1cccc(C(=O)NCCc2nc3ccccc3n2Cc2ccccc2Cl)c1,inactive
12,OCCNc1ncnc2oc(-c3ccco3)c(-c3ccco3)c12,inactive
13,COc1cc(Cn2c3ccc(NC(=O)CC(C)c4ccccc4)cc3c(=O)n2C)ccc1F (stereo not drawn),16.4 µM (active)
14,CC1CCCN(c2csc3ccc(F)cc3c2=O)C1 (stereo not drawn),inactive
15,CCn1cc(C(=O)OCC(=O)Nc2cc(C)cc(C)c2)c(=O)c2ccc(C)nc21,inactive
16,CN(C)c1ccc(CSc2ccccc2)cc1,inactive
17,CCOC(=O)c1ccc(N2C(=O)c3n[nH]c(C)c3C2c2ccc(O)c(OC)c2)cc1 (stereo not drawn),inactive
18,CC1=C(C)CC(C(=O)NNC(=O)c2ccccc2O)C(C(=O)O)C1 (stereo not drawn),inactive
19,Cc1ccc(C)c(N2CCN(C(=O)Cn3ncc4c(=O)oc5ccc(C)cc5c43)CC2)c1,inactive
20,COc1ccc(CC(=O)Nc2ccc(-c3nc4ccccc4s3)c(C)c2)cc1,inactive
21,OCc1cnc(SCc2ccc(F)cc2)n1Cc1ccc(F)cc1,inactive
22,COc1ccccc1CNC(=O)CCCn1c(=O)c2ccccc2n(CC(=O)Nc2ccc(C)cc2Cl)c1=O,inactive
23,COc1ccc(CNC(=O)C2=Cc3cccc(OC)c3OC2)cc1OC,inactive
24,CCC(Oc1ccccc1)C(=O)OCC(=O)Nc1c(C)nn(-c2ccccc2)c1C (stereo not drawn),inactive
25,CCN(CC)S(=O)(=O)c1ccc(NC(=O)c2cnc(C)cn2)cc1,inactive

row,Compound,Potency
1,CN(C(=N)N)c1ccc(/C=C2\C=Cc3ccccc32)cc1,inactive
2,CCc1ccc(C2CC(=O)c3c([nH]c(C(=O)OCc4ccc(C)cc4)c3C)C2)cc1 (stereo not drawn),inactive
3,COc1ccc(NC(=O)CSc2nnc(-c3nnn(-c4ccc(F)cc4)c3C)o2)cc1,inactive
4,C/C(=N\NC(=O)c1ccoc1C)c1ccccc1O,14.6 µM (active)
5,Cc1ccccc1CCNC(=O)C1CCN(c2nc3ccccc3nc2C(F)(F)F)CC1,inactive
6,O=c1[nH]c(CCl)nc2cc(-c3ccc(Cl)cc3)sc12,9.2 µM (active)
7,CCCCCn1c(CCCNC(=O)c2ccccc2OC)nc2ccccc21,inactive
8,Cc1cc(C)c(NC(=O)CCc2c(C)nc3c(c(C)nn3C(C)(C)C)c2C)c(C)c1,inactive
9,COc1ccc(CCNC(=O)c2ccc(-n3c(C)cc4c3CCCC4)cc2)cc1OC,inactive
10,CCN1CCN(c2ncnc3c2cnn3-c2ccc(C)c(C)c2)CC1,inactive
11,CN(O)C(=S)c1ccccc1,0.0052 µM (active)
12,CC(C)(C)c1cc(C(=O)NN)n(Cc2ccc(Cl)cc2Cl)n1,inactive
13,Cc1cc(C)cc(NS(=O)(=O)c2ccc(-c3cc(C)no3)s2)c1,3.26 µM (active)
14,Cn1c(=O)c2c(nc(SCC(=O)Nc3ccc(F)cc3)n2Cc2ccc(Cl)cc2)n(C)c1=O,inactive
15,Cc1cc(C)c(NC(=O)Cn2c(SCC(=O)NCc3ccccc3)nc3ccccc32)c(C)c1,inactive
16,COC(=O)C(C)Oc1ccc2c(-c3cccc([N+](=O)[O-])c3)cc(=O)oc2c1 (stereo not drawn),inactive
17,Cc1ccc(-c2ccc(CN3C(C)C(=O)N(Cc4cn(CCC5OCCCO5)nn4)CCS3(=O)=O)cc2)cc1 (stereo not drawn),inactive
18,Cc1nnc2n1N=C(c1ccc3c(c1)NC(=O)CO3)CS2,inactive
19,Cc1ccccc1NC(=O)Cn1cc(C(=O)c2cccs2)c2ccccc21,inactive
20,CC1CCN(S(=O)(=O)c2ccc3c(ccn3CCC(=O)NCc3ccc(N(C)C)cc3)c2)CC1,inactive
21,CCOC(=O)c1ccc(NC(=O)c2ncn(-c3ccccc3)n2)cc1,inactive
22,Cc1ccc(CNC(=O)CCC(=O)N2Cc3ccccc3Oc3ncccc32)cc1,inactive
23,CSc1ccccc1NC(=O)c1cc(Cl)sc1Cl,inactive
24,CC(=O)Nc1cccc(C(=O)OCC(=O)c2ccc3c(c2)OCO3)c1,inactive
25,CN(CCC#N)c1ccc(C=O)cc1,inactive

row,Compound,Potency
1,CSc1nc(Nc2ccc(F)cc2)cc(-c2ccccc2)n1,inactive
2,CC1CCCCN1S(=O)(=O)c1ccc(S(=O)(=O)N(CC(=O)Nc2ccccc2)Cc2cccs2)cc1 (stereo not drawn),inactive
3,CCC(=O)N1CCc2cc(S(=O)(=O)NC(C(=O)Nc3ccc(C(C)=O)cc3)C(C)C)ccc21 (stereo not drawn),inactive
4,CCOC(=O)C/C(C)=N\Nc1ccc([N+](=O)[O-])cc1[N+](=O)[O-],inactive
5,O=C(Cn1nc(CNc2ccc(Cl)cc2)[n+]2c1CCCCC2)c1ccc(Cl)cc1,16.4 µM (active)
6,Cn1c(NCc2cccnc2)nc2cc(-c3ccc(F)cc3)sc2c1=O,inactive
7,O=C(CCC1N=C2c3ccccc3N=C(SCc3ccccc3F)N2C1=O)NCCc1ccccc1 (stereo not drawn),inactive
8,CCOc1ccc(C(CCc2ccccc2)NC(=O)c2ccc(OC)c(OC)c2)cc1OCC (stereo not drawn),inactive
9,CCCN(CCC)c1c([N+](=O)[O-])c(=O)oc2ccccc12,inactive
10,O=C(/C=C/c1ccccc1)N1CCN(Cc2cc(=O)n3nc(-c4ccccc4F)sc3n2)CC1,inactive
11,Fc1ccccc1Oc1ncnc2c1oc1ccccc12,inactive
12,CCOC(=O)c1c(C)oc2nc(C)nc(Nc3ccc(CC)cc3)c12,inactive
13,CCOC(=O)CCP(=O)(O)C(O)(c1ccccc1)c1ccccc1,inactive
14,CCN(CC)CCNC(=O)c1ccc(NS(=O)(=O)c2ccc3c(c2)OCCO3)cc1,inactive
15,CCC(C)N(c1ccc(/C=C/c2ccnc3ccccc23)cc1)C(C)CC (stereo not drawn),inactive
16,COc1cc(OC)c2c(-c3cccc(-c4cccc(N)c4)c3)cc(=O)oc2c1,4.11 µM (active)
17,Cc1cc(C)nc(-n2nc(C)cc2NC(=O)c2ccc(F)cc2F)n1,inactive
18,Cc1c2cnn(CC(=O)NCc3ccccn3)c(=O)c2c(C)n1Cc1ccc(Cl)cc1,inactive
19,Cc1cc(-c2n[nH]c(=S)n2/N=C/C(Br)=C/c2ccccc2)n[nH]1,5.8 µM (active)
20,COc1ccc(OC)c(C(c2nnnn2C(C)(C)C)N2CCc3ccccc3C2)c1 (stereo not drawn),23.1 µM (active)
21,CC(=O)Nc1ccc(NC(=O)CCCc2nc(-c3ccc(C(C)(C)C)cc3)no2)cc1,inactive
22,NS(=O)(=O)c1ccc(CNC(=O)c2cnccn2)cc1,inactive
23,CCc1ccc(NC(=O)Cn2c(=O)n(CCC(=O)NCc3ccc4c(c3)OCO4)c(=O)c3ccccc32)cc1,inactive
